Bioassay records as filed in PubChem.
H9c2 protect – cardioprotection against H2O2-induced cell death, primary screen, uHTS, H9c2 cells, ATPLite luminescence | hit rate 0.63% among 360,000 | H9c2 cardiomyocytes, H2O2 injury protection, 2 h | protection from H2O2 cell death, % at 20 µM;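 active means compounds giving at least 50% protection of heart cells from peroxide-induced death in the single-dose screen, raw or plate-pattern-corrected value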
CRFR2-BP ag – agonists of CRF-BP/CRF-R2 complex, primary screen, cell-based, HEK293, calcium dye fluorescence, uHTS; activation, % at 13.2 µM; hit rate 0.46% among 350,000; calcium dye fluorescence (FLIPR); percent of saturating CRF peptide response;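 active means activation of at least 50%, plus an integration ratio under a set limit after plate pattern correction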
aDG glyco up – activators of alpha-DG glycosylation, primary screen, uHTS, Pro5-aDG cells, AlphaScreen; hit rate 0.22% among 360,000; alpha-DG glycosylation AlphaScreen (IIH6); 0% Pro5, 100% B10-LARGE cell signal; activation, % at 10 µM;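 active means activation of at least 8% versus controls, or a plate z-score of at least 8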;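 further: Pro5 are CHO cells carrying HIG-tagged alpha-DG that lacks glycosylation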
CRFR2-BP antag – antagonists of CRF-BP/CRF-R2 complex, primary screen, cell-based, HEK293, calcium dye fluorescence, uHTS; CRF-induced calcium fluorescence; inhibition, % at 11.8 µM; hit rate 0.59% among 350,000;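 active means inhibition of the ligand-induced calcium signal above about 50% at the single tested concentration, limit read from the data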
PfGluPho inh – PfG6PD enzyme inhibitors, primary screen, biochemical, fluorescence intensity, uHTS | glucose-6-phosphate dehydrogenase-6-phosphogluconolactonase (Plasmodium falciparum 3D7) | PfGluPho enzyme, NADPH resazurin-diaphorase fluorescence | inhibition, % at 20 µM | hit rate 0.78% among 350,000 | AID 504690, 2011;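 active means inhibition reaching at least a set limit at 20 µM in the primary screen, cut at about 59% in these data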
FAS TE block – FAS thioesterase domain inhibitors, primary screen, biochemical, fluorescence intensity, uHTS | Fatty acid synthase (Homo sapiens), P49327 | recombinant FAS-TE, OMFH fluorogenic substrate, fluorescence endpoint | inhibition, % at 15 µM | hit rate 0.67% among 360,000 | AID 602261, 2012;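 active means compounds whose normalised, plate-corrected inhibition of enzyme fluorescence in the single-dose primary screen is 50% or more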
Each line names hits and unclear results; the compound was inactive in the other large screens. Shown are actives, neighbours in structure and some others; about 3.2% of the full set was active somewhere.

COc1cc(OC)cc(C(=O)Nc2ccc(C(=O)Nc3ccccc3OC)cc2)c1	H9c2 protect 51
COc1cc(OC)c(/C=N/n2c(C)nnc2C)c(OC)c1	none
C=CCN1C=C2C(=O)C(C)(OC(=O)C3CCCC3)C(=O)C(c3ccccc3)=C2C=C1CCCC(=O)OC (stereo unspecified)	none
CCN(CC)S(=O)(=O)c1ccc(O)c(NC(=O)c2cc(-c3cc(OC)c(OC)c(OC)c3)nc3ccccc23)c1	none
CC1CCCCN1C(C(=O)O)c1ccccc1 (stereo unspecified)	CRFR2-BP antag 65
COc1ccc(C2(C)NC(=O)N(CC(=O)Nc3cccnc3Cl)C2=O)cc1 (stereo unspecified)	none
O=C(C[C@H]1C[C@H](C(=O)N2CCCCC2)[C@@]2(CCc3ccccc3)c3[nH]c4ccc(Cl)cc4c3CCN2C1=O)NCCN1CCOCC1	CRFR2-BP ag 57.4
CCN1CCN(c2ccc(S(=O)(=O)N3CCCCC3)cc2NC(=O)/C=C/c2cccc(OC)c2OC)CC1	CRFR2-BP antag 106
O=c1[nH]c(SCCOc2ccccc2F)nc2ccccc12	none
c1ccn2cc(-c3ccc4c(c3)OCCO4)nc2c1	none
CNCC(=O)O	CRFR2-BP antag 77
CC(=O)Sc1nc(-c2ccccc2)[nH]c1S(=O)(=O)c1ccc(C)cc1	PfGluPho inh 65 (no result: H9c2 protect, aDG glyco up, FAS TE block)
N#C/C(=C\C=C\c1ccccc1)c1nc(-c2ccc3c(c2)OCO3)cs1	CRFR2-BP ag 64.9
O=C(CCC(=O)c1cccs1)NCc1cccc(C(F)(F)F)c1	none
O=C(NCCN1CCOCC1)c1ccc(NS(=O)(=O)c2cccc([N+](=O)[O-])c2)cc1	none
O=C(c1ccccc1[N+](=O)[O-])N1CCc2ccccc2C1	none
C/C=C/C(=O)Nc1cccc(C2=NOC3(C2)C[C@@H](C(N)=O)N(C(=O)c2cc([N+](=O)[O-])cc([N+](=O)[O-])c2C)C3)c1 (stereo partly specified)	CRFR2-BP ag 232
CCOc1ccc(C(=O)OCC(=O)Nc2cccnc2Cl)cc1OCC	CRFR2-BP antag 103.4
Cc1cccc(C(=O)N2CCc3ccccc3C2)c1[N+](=O)[O-]	CRFR2-BP antag 85.2
CCOC(=O)/C=c1/s/c(=C/c2ccc3cc(OC)ccc3c2)c(=O)n1CC(=O)NCc1ccc2c(c1)OCO2	CRFR2-BP ag 64
O=C(c1cc2nc(-c3ccc(F)cc3)cc(C(F)(F)F)n2n1)N1CCOCC1	CRFR2-BP antag 54
O=C(Nc1ccc(Oc2c(F)c(F)c(F)c(F)c2F)cc1)OC1CCN2Cc3ccccc3N=C12 (stereo unspecified)	none
CN(C(=O)c1cccc(NC(=O)Cc2ccc(NC(=O)C3CCN(C(=O)C4CC4)CC3)cc2)c1)C1CCC1	none
c1ccc(-c2nn3c(-c4ccco4)nnc3s2)nc1	H9c2 protect 81
OC1CCCN(c2c3c(nc4cc(-c5cccc(F)c5)nn24)CCCC3)C1 (stereo unspecified)	none
O=C(CSc1ncn[nH]1)Nc1ncc(C(F)(F)F)cc1Cl	none
O=C(COc1ccc(Cl)cc1)OCC(=O)N1CCOCC1	none
Cc1ccc(N=Cc2cccc(O)c2O)c(C)c1	H9c2 protect 73 (no result: CRFR2-BP ag, CRFR2-BP antag, PfGluPho inh)
Oc1ccc(C[C@H]2CN([C@@H](Cc3ccccc3)CN3CCC[C@@H]3CN3C(=S)NC[C@@H]3Cc3ccccc3)C(=S)N2CC2CCCCC2)cc1	none (no result: CRFR2-BP ag, CRFR2-BP antag, PfGluPho inh)
COC(=O)c1ccc(OCC(=O)Nc2ccccc2C(=O)NC2CC2)cc1	H9c2 protect 57
CCOC(=O)c1cc2c(=O)n3ccccc3nc2n(Cc2ccco2)c1=NC(=O)c1cccnc1	H9c2 protect 85
O=c1[nH]nc(Cc2ccc([N+](=O)[O-])cc2)c2ccccc12	H9c2 protect 64.2
CC(NC(=O)Cn1nc(C(=O)O)c2ccccc2c1=O)c1ccccc1 (stereo unspecified)	H9c2 protect 81
CCSc1nnc(NC(=O)C2Cc3ccccc3CN2S(=O)(=O)CC)s1 (stereo unspecified)	H9c2 protect 63.8
Cc1ccc(N=Cc2cc(Br)cc(Cl)c2O)cc1	H9c2 protect 76
CCNC(=O)C1(C)CCN(C(=O)c2ccc(C(=O)OC)cc2)C1 (stereo unspecified)	none (no result: CRFR2-BP ag, CRFR2-BP antag, PfGluPho inh)
O=[N+]([O-])c1cc(Cl)cc(/C=N/Nc2nc3ccccc3s2)c1O	CRFR2-BP antag 82
CCOC(=O)c1cccc(NC(=O)c2cc3ccccc3o2)c1	none
Oc1ccc(-c2nc3ccc4ccccc4c3c3c2CCC3)cc1O	H9c2 protect 88.0
O=C(CSc1nnc(CNC(=O)c2ccco2)o1)Nc1ccccc1C(F)(F)F	none
COc1ccc(F)cc1COc1nc(C)nc2ccccc12	none
CN(C(=O)CN1C(=O)/C(=C/c2ccccc2Cl)SC1=S)C1CCS(=O)(=O)C1 (stereo unspecified)	CRFR2-BP antag 53
COc1cccc(C(=O)Nc2cc(S(=O)(=O)N3CCOCC3)ccc2N2CCOCC2)c1	none
O=C(/C=C/c1ccccc1)NCCSCc1ccccc1Cl	none
N#Cc1c(C(F)(F)F)cc(-c2ccc(Cl)c(Cl)c2)nc1SCCN1CCOCC1	none
COc1ccc(C2=CC3=C(Br)C(=O)C(C)(OC(=O)c4cccs4)C(=O)C3=CO2)cc1 (stereo unspecified)	none
Cc1cc(C)c2c(CN3CCN(Cc4ccccc4)CC3)cc(=O)oc2c1C	none
COc1ccc(N2CCN(CCCNC(=O)CN3CCN(Cc4ccccc4C)C3=O)CC2)cc1	CRFR2-BP antag 56
COc1ccc(CSc2nc3ccccc3c(=O)[nH]2)cc1F	H9c2 protect 53
CC(=O)NC1Sc2ccccc2N=C1c1ccccc1 (stereo unspecified)	PfGluPho inh 63
CC1(C)C(=O)Nc2ccccc2N1C(=O)COc1ccc(C#N)cc1	none
Nc1ncnc(Nc2ccccc2Cl)n1	none
O=C1C2C3C=CC(C3)C2C(=O)N1CCCO (stereo unspecified)	CRFR2-BP antag 69
CC1(OC(=O)CCc2ccccc2)C(=O)C=C2C=C3CCCN3C=C2C1=O (stereo unspecified)	none
COc1ccc(CCNc2nc(N3CCCCC3)nc(N3CCCCC3)n2)cc1OC	CRFR2-BP antag 74
COc1ccc(C(=O)NCC(=O)OCC(=O)Nc2cccc(S(=O)(=O)N3CCCC3)c2)cc1	none
COc1ccc(CCNC(=O)COc2ccc(N(C)S(=O)(=O)c3ccc(C)cc3)cc2)cc1OC	CRFR2-BP antag 103
Cc1nc(OCc2ccccc2)c2ccccc2n1	H9c2 protect 51
COc1ccc(NC(=O)C(OC(=O)c2ccc([N+](=O)[O-])o2)c2ccccc2)cc1Cl (stereo unspecified)	H9c2 protect 52
COc1ccc(OCC(=O)Nc2ccccc2C(=O)NC2CC2)cc1	none
COCCn1nnnc1CN(CCc1ccccc1)Cc1cc2cc(OC)ccc2[nH]c1=O	H9c2 protect 64.0
